Pf growth 96h: Primary qHTS for delayed death inhibitors of the malarial parasite plastid, 96 hour incubation. P. falciparum luciferase reporter growth, 96 h. Potency, µM (doses to about 28.7 µM), without a hit: at the highest dose activity change, negative = inhibition, usual class: inhibitors. hit rate 6.9% among 320,000. AID 504834, 2011; also: potency is read from the fitted curve at half-maximal effect; % is scaled to controls: 0 for no effect and ±100 for the full control effect
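P. falciparum expressing integrated firefly luciferase, in erythrocytes at 2% hematocrit, 0.05% parasitemia, incubated with compounds 96 h at 37 C, 5% CO2. Growth inhibition read as loss of luminescence; two-generation exposure targets delayed-death apicoplast inhibitors.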
Shiga inhibitor: A qHTS for Small Molecule Inhibitors of Shiga Toxin. Vero cells, Shiga toxin protein synthesis inhibition reporter. hit rate 9.2% among 290,000. inhibition, % at 38.7 µM; in the data active = inhibition mostly above about 28%, no sharp cut-off; inactive = mostly below about 43%; also: 0% is about no effect
CHX counter: Cycloheximide Counterscreen for Small Molecule Inhibitors of Shiga Toxin; cell reporter, cycloheximide protein synthesis inhibition counterscreen; max response, %; hit rate 12% among 300,000; AID 2314, 2010; in the data active = max response mostly above about 13%, no sharp cut-off; inactive = mostly below about 14%; also: read at 38.3 µM for the half of the compounds with a filed dose; 0% is about no effect
Pf growth 48h: Primary qHTS for delayed death inhibitors of the malarial parasite plastid, 48 hour incubation | Potency, µM (series often up to 28.7 µM), for the others: at the highest dose activity change, negative = inhibition, hits mostly inhibitors | P. falciparum luciferase growth in erythrocytes, 48 h | hit rate 5.9% among 310,000 | AID 504832, 2011; also: potency is read from the fitted curve at half-maximal effect; % is scaled to controls: 0 for no effect and ±100 for the full control effect
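Read-out is firefly luciferase luminescence from an integrated reporter in P. falciparum, so falling signal marks reduced parasite growth. Infected erythrocytes were at 2% hematocrit and 0.1% parasitemia (final) in Albumax-supplemented RPMI 1640.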
Numbers without * were called inactive; i = inactive; u = inconclusive; x = no result shown; [ ] = another dose, or the depositor's remark. A selection: hits, their analogues and other compounds. The true share with any hit is near 21%. Unless noted, calls follow the shape of the dose curve; as a rule, active = well fitted inhibition curve with a large enough effect; inconclusive = small, poorly fitted or top-dose-only effect, or another doubt; inactive = no such curve, though single readings can be large or run the other way.

SMILES | Pf growth 96h | Shiga inhibitor | CHX counter | Pf growth 48h
CCc1nnc(NS(=O)(=O)c2ccc(NC(=O)Nc3ccc(OC)cc3)cc2)s1 | u | -6 | -1 | 34%
CC(C)N1CCc2c(sc(NC(=O)c3ccc([N+](=O)[O-])o3)c2C(N)=O)C1 | 4.7µM* | 14 | 28* | 13µM*
O=C(CC1CCCCC1)N1CCCC(c2nc(-c3ccc(S(=O)(=O)N4CCCC4)cc3)no2)C1 (stereo unspecified) | u | -6 | -6 | x
CC1(C)CC(=O)C(CO)=C(c2cccc3ccccc23)C1=O | 69% | x | x | 19%
CCOC(=O)c1sc2nc(SCC(=O)N(CC)CC)n(CCCN3CCCC3=O)c(=O)c2c1C | -92% | -17 | -1 | 2.1µM*
Cc1ccc(/C=N/NC(=O)CNC(=O)c2cccs2)cc1 | 60% | 19 | 15* | 67%
Cc1ncoc1C(=O)N1CCCC(C(=O)c2cccc(C(F)(F)F)c2)C1 (stereo unspecified) | u | 8 | -1 | 2%
COc1ccc(S(=O)(=O)N2CCCCC2)cc1NC(=O)c1ccc(CS(C)(=O)=O)cc1 | -44% | x | x | u
CCN(CC)S(=O)(=O)c1ccc(N/N=C/c2cc(OC)ccc2O)nc1 | 8.3µM* | -7 | -1 | 4.7µM*
Cc1cc(Nc2ccc3c(c2)OCCO3)c2cc(Cl)ccc2n1 | 247% | 79* | 68* | 7.4µM*
Cc1ccc(-c2noc(CSc3nc(N)cc(N)n3)n2)cc1 | -24% | 87* | 53* | 250%
CC(C)C(C(=O)O)N1C(=O)/C(=C/c2ccc(Br)cc2)SC1=S (stereo unspecified) | x | 21* | 27* | x
C=CCn1c(C)cc(C(=O)COc2ccc(S(=O)(=O)N3CCCC3)cc2[N+](=O)[O-])c1C | u | 14 | 13* | u
COC(=O)c1c(NC(=O)c2ccc([N+](=O)[O-])o2)sc2c1CCN(C(C)C)C2 | u | 15 | 23* | 15µM*
COc1ccc(NC(=O)Cc2ccccc2)cc1 | u | 38* | 30* | 105%
COc1ccc(C(=O)Nn2c(SCC(=O)N3CCC(C)CC3)nc3ccccc3c2=O)cc1 | 2% | 25 | 10 | 58%
CC(=O)NNc1ncnc2c1cnn2-c1ccc(C)cc1 | u | 86* | 37* | 116%
COC(=O)C1=CN(Cc2ccc(OC)c(OC)c2)C=C(C(=O)OC)C1c1cccc(F)c1 | 10µM* | -2 | -4 | 9.3µM*
Cc1ccc(NC(=O)c2ccc(S(=O)(=O)N3CCCCC3)cc2)cc1 | 12µM* | -13 | 0 | u
O=C(Nc1ccccc1)N1CCc2ccccc21 | 5% | 71* | 37* | i
COc1ccc(CN2CCN(c3ccccc3)CC2)c(C)c1C | -14% | -14 | -3 | x
O=C(CC(SCCO)c1ccc2c(c1)OCO2)c1cccs1 (stereo unspecified) | u | 59 | 29* | 58%
c1ccc(C2[C@H]3CN(Cc4cccnc4)[C@H](c4ccccc4)C34CC2(c2cccnc2)C4)cc1 (stereo partly specified) | 2.9µM* | -7 | -5 | 2.3µM*
O=C(c1nn2c(C(F)(F)F)cc(-c3cccs3)nc2c1Cl)N1CCCc2ccccc21 | 10µM* | 80* | 48* | 28%
Cc1nn(C)c(Cl)c1C(N)=O | -25% | -4 | -1 | 2%
SMILES | Pf growth 96h | Shiga inhibitor | CHX counter | Pf growth 48h
O=C(c1ccccc1)N1CCCc2ccccc21 | -15% | 2 | 3 | 9%
Cc1cccc(OCC(=O)NC2CCCCCC2)c1C | u | -16 | 4 | -13%
Cc1ccsc1C(=O)NNC(=O)Nc1ccc(Cl)c(Cl)c1 | 55% | 35 | 14 | 0%
Nc1ccc(N=Nc2ccccc2)c(N)n1 | 50% | 73* | 52* | 111%
COc1ccc(Cl)c(Cn2c(NCCCO)nc3c2c(=O)n(C)c(=O)n3C)c1 | u | -8 | -2 | -2%
c1ccc(OCCn2cnc3ccccc32)cc1 | -23% | 18 | 29* | 3%
C#CCOCCOCCOCCNc1nc(N2CCN(C(=O)[C@H]([C@@H](C)CC)n3cc(CCCN=C(N)N)nn3)CC2)nc(N2CCN(C(=O)[C@H]([C@@H](C)CC)n3cc(CCCN=C(N)N)nn3)CC2)n1 | 0.93µM* | 19 | -5 | u
CC1CCCCN1C(=O)CSc1nc2ccccc2[nH]1 (stereo unspecified) | -1% | 81* | 33* | 74%
N#Cc1ccccc1-c1csc(N2CCC(C(N)=O)CC2)n1 | 7% | x | x | 9%
CCc1nnc(NC(=O)c2cc(C)oc2C)s1 | -15% | -21 | -1 | -3%
COc1ccccc1/C=C/C=N/NC(=O)c1cccs1 | -19% | 116* | 44* | u
Cc1ccccc1OCC(=O)O/N=C(\N)Cc1cccs1 | u | -12 | 1 | u
COc1ccc(C(=O)CC2SC(N)=NC2=O)cc1 (stereo unspecified) | 0% | 2 | -2 | 13%
CCOC(=O)C(C)Sc1ncc(-c2ccc(Cl)cc2)cn1 (stereo unspecified) | u | -11 | 13* | 1%
Cc1cccc(-c2nnc(SCC(=O)N3c4ccccc4CCc4ccccc43)n2C)c1 | 5% | -13 | -1 | u
Cc1nn(C(C)C(=O)N2CCc3ccccc32)c(C)c1[N+](=O)[O-] (stereo unspecified) | 5.2µM* | -22 | -3 | u
CCOc1ccc2oc(C(=O)N(C)CC(=O)Nc3ccc(OCC)c(OCC)c3)c(C)c2c1 | 12µM* | x | x | u
O=C1c2oc3ccc(Cl)cc3c(=O)c2C(c2cccnc2)N1Cc1ccco1 (stereo unspecified) | 4% | 38 | -2 | 22%
CCN(CC)CCN(CC(=O)Nc1c(C)cc(C)cc1C)C(=O)c1ccccc1 | -58% | -12 | 0 | -3%
COc1ccc(NC(=O)Nc2cc(C)ccc2F)cc1 | 127% | 34 | 26* | x
COc1ccc2nc3oc(C(=O)N4CCN(c5cccc(Cl)c5)CC4)cc3cc2c1 | 0% | 16 | 5 | u
CCc1cc2cc(C(=O)N3CCN(Cc4ccccc4)CC3)sc2s1 | -23% | 49* | 22* | -18%
COc1cc(NC(=O)C2CC(=O)N(CCc3ccc(F)cc3)C2)cc(OC)c1OC (stereo unspecified) | 9% | -6 | -4 | -15%
Cc1ccc(NC(=O)CN2C(=O)NC3(CCCc4ccccc43)C2=O)c(C)c1 (stereo unspecified) | -24% | x | x | -4%
Cc1ccc(CNS(=O)(=O)c2ccc3c(c2)n(C)c(=O)n3C)cc1 | 20% | 2 | -1 | 30%
SMILES | Pf growth 96h | Shiga inhibitor | CHX counter | Pf growth 48h
CSCC[C@H](NC(=O)[C@H](CC(C)C)NC(=O)[C@@H](Cc1cnc[nH]1)NC(=O)[C@H](Cc1ccccc1)NC(=O)[C@@H](Cc1ccccc1)NC(=O)[C@@H](N)Cc1ccc(O)cc1)C(N)=O | x | 6 | -8 | x
Cc1cccc(-c2noc(-c3cc4ccccc4oc3=O)n2)c1 | 16% | 85* | 29* | 6%
N#Cc1c(N)nc(SCC(=O)OCc2ccccc2)c(C#N)c1-c1ccco1 | 4.1µM* | -3 | -3 | u
COc1ccc(C(=O)NCc2ccc(-n3cccc3)cc2)cc1OC | u | 28 | 1 | -14%
CCN(C(=O)c1cc2c(s1)-c1ccccc1OC2)c1cc(OC)ccc1OC | 12µM* | 15 | -3 | u
COc1ccc(-c2noc(N3CCC(C(=O)NC(C)c4ccccc4)CC3)n2)cc1 (stereo unspecified) | -8% | 11 | -2 | u
COc1cc2c3nnc(-c4ccc(F)cc4)c-3cn(Cc3cccc(F)c3)c2cc1OC | 1µM* | -34 | 3 | 0.59µM*
O=C1C(=O)N(c2ccccn2)C(c2ccc(F)cc2)/C1=C(/O)c1ccc(Br)cc1 (stereo unspecified) | 47% | x | -4 | u
Clc1ccc2[nH]c3c(NCC4CCCO4)ncnc3c2c1 (stereo unspecified) | 166% | 13 | 23* | u
CCOc1ccccc1N1CCN(C(=O)/C=C/c2cccc([N+](=O)[O-])c2)CC1 | u | -7 | -4 | 9%
